Consider 14 molecules from PubChem BioAssay (NCI).

“And” between values parts separate entries of the source, which are not always exact repeats. Identical values can stand only once. About 83,000 compounds went through this panel and 20% of them were active in at least one assay; those are over-represented in the sample as a whole.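 Compound tested at a single concentration for 48 hours in 96-well plates; a percent growth value below 10 was scored as active.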 Values without a mark were called inactive. The source made the active and inactive calls.

This assay relates to HL-60(TB) leukemia. The assay is described as follows: NCI-60 one-dose screen, 48 h (100 = growth as untreated, 0 = no growth, -100 = all killed). The following applies: 10 µM unless noted.
Consider `OC1CCC(Oc2cccc3cnc(Nc4ccc5nc[nH]c5c4)nc23)CC1` (centres undefined), for which the growth is -26.1% (active) and 9% (active).
Regarding `CC(CN(C)C)CN1c2ccccc2CCc2ccccc21` (centres undefined), the growth was 108%.
As to `COc1ccc(-c2nc(N/N=C/c3c[nH]c4ccccc34)nc(N3CCOCC3)c2C#N)cc1`, the growth is 47.9%.
With `CCC(C)CC(C)C(=O)c1c(O)ccn(OC)c1=O` (centres undefined) the figure was 94.6%; with `COC1C(OC(N)=O)C(O)C(Oc2ccc3c(O)c(NC(=O)c4ccc(O)c(CC=C(C)C)c4)c(=O)oc3c2C)OC1(C)C` (centres undefined), 74% and 106%; with `N#Cc1c(C(F)(F)F)cc(Nc2ccc3nc(NCCN4CCCC4)oc3c2)n2c1nc1ccccc12`, 86.6%.
With `Cc1nn(-c2nc3ccccc3s2)c(C)c1Oc1ccccc1O` the figure was 60.3%; with `C#CCOc1cccc(Nc2ncnc3ccc(NC(=O)CCl)cc23)c1`, -58.4% (active); with `Cn1cc(-c2nc(-c3c[nH]c4ccncc34)cs2)c2ccccc21`, -41.9% (active).
`C=C1C(=O)O[C@H]2[C@H]1CC/C(COC(=O)NC1CCC(O)CC1)=C\CC[C@@]1(C)O[C@@H]21` (some centres undefined): the growth was 70.6% and 62.5%.
On to `CCCCOc1ccc(/C=N/NC(N)=S)cc1`, for which the growth is 60.5%.
For `O=C(Nc1cccnc1Nc1ccc(F)cc1)c1cn(Cc2cccc(Oc3ccccc3)c2)nn1` the value was 26.3%; for `C=CCN(/C=C/CN(CC=C)CC=C)CC=C`, 102%; for `O=C(O)CCC(=O)Nc1nnc(-c2ccccc2)s1`, 92.2%.
